Among all 360,000 compounds or so, about 1,800 (0.5%) were called active.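 How the source made its calls: active means interference check ratio from 0.5 to 1.5 plus GFP to RFP signal ratio inhibition reaching or exceeding a fixed threshold (cut at about 30% in these data, passing the limit was not always enough); inactive means the rest.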 For the sample, actives were picked, then their nearest neighbours and some compounds at random.
Test: gst-4 reporter inhibition in live C. elegans – whole organism, uHTS, GFP/RFP fluorescence ratio, strain VP596, SKN-1 inhibitor project, primary screen (AID 624304)
Conditions: C. elegans VP596 Pgst-4::GFP/RFP ratio, acrylamide-induced, 24 h; at 21.8 µM; active compounds read high

Row | Structure (SMILES) | inhibition
1 | COc1cccc(CNc2nc(NCc3ccccc3OC)nc3ccsc23)c1 | 43.2% (active)
2 | CC1(C)NC(=O)N(CCCCSc2ccc(Cl)cc2)C1=O | 4.13% (inactive)
3 | CC(=O)Nc1cccc(OCC(=O)/C=C2\N(C)c3ccccc3C2(C)C)c1 | 45.5% (active)
4 | CCOC(=O)C1CN(S(=O)(=O)c2ccc(F)cc2)C1 | -3.48% (inactive)
5 | COc1cccc(-c2cc3nc(NCc4ccccc4OC)n(C)c(=O)c3s2)c1 | -2.32% (inactive)
6 | O=S(=O)(c1cccs1)N1CCc2ccccc2C1 | -31.6% (inactive)
7 | Brc1ccc(-c2noc(-c3ccccc3)n2)o1 | 53.9% (active)
8 | O=C(CN1C2CCC1CC(NC(=O)C1CC1)C2)NCc1ccccc1 (stereo unspecified) | 35.8% (active)
9 | Cn1cc(S(=O)(=O)N2CCN(c3ccc(F)cc3)CC2)c(=O)n(C)c1=O | 1.81% (inactive)
10 | CCn1c(SCc2cc(=O)n3ccsc3n2)nc2ccccc21 | 13.5% (inactive)
11 | CCCC1OC23CCCCC2C(C#N)(C#N)C1(C#N)C(=N)O3 (stereo unspecified) | 39.2% (active)
12 | CC(Oc1ccc(Cl)cc1)C(=O)Nc1ncccn1 (stereo unspecified) | 11.8% (inactive)
13 | COCCNC(=O)CN(C(=O)CCC(=O)Nc1cc(C)on1)c1ccc(C)cc1C | -14.7% (inactive)
14 | COc1cc2[nH]c(=S)n(Cc3ccc(F)cc3)c(=O)c2cc1OC | -0.963% (inactive)
15 | CCn1c(SCC(=O)Nc2nc(C)cs2)nnc1C(C)NC(=O)c1ccccc1 (stereo unspecified) | -5.72% (inactive)
16 | CC1Cc2ccccc2N1S(=O)(=O)c1cccc(C(=O)NCC(c2ccco2)N2CCCC2)c1 (stereo unspecified) | 4.55% (inactive)
17 | CCOC(=O)C1=C(C)Nc2sc(C(=O)c3ccc(Br)cc3)c(N)c2C1c1ccc(C(=O)OC)cc1 (stereo unspecified) | 37.2% (active)
18 | O=C(NCCc1ccccc1)C1CCC(Cn2c(=O)c3ccccc3n(Cc3cccnc3)c2=O)CC1 (stereo unspecified) | 2.01% (inactive)
19 | CCCNC(=O)C1(C)CCN1C(=O)Cc1ccc(-c2ccccc2)cc1 (stereo unspecified) | -5.8% (inactive)
20 | Cc1cccc(C(=O)Nc2ccc(C(=O)/C=C/c3cccs3)cc2)c1 | 46.6% (active)
21 | CC1=NN(C(=O)CCc2ccccc2O)C(O)(C(F)(F)F)C1 (stereo unspecified) | 0.219% (inactive)
22 | O=C(CSc1c2c(nc3ccc(Cl)cc13)CCCC2)NCc1ccco1 | 82.7% (active)
23 | O=C(/C=C/c1ccco1)Nc1ccc(Oc2ccccc2)cc1 | 48.8% (active)
24 | Fc1ccc(N2N=C(c3cccs3)CC2c2ccco2)c(F)c1 (stereo unspecified) | 12.6% (inactive)

Row | Structure (SMILES) | inhibition
25 | COc1cccc(CNC(=O)C2CCCN(c3ncnc4c3nc3n4CCCCC3)C2)c1 (stereo unspecified) | 15.4% (inactive)
26 | C/C(N)=C(/C#N)C(=O)COC(=O)c1cc(-c2ccc(C)cc2)nc2ccccc12 | -3.83% (inactive)
27 | COc1ccc(C(=O)NCc2ccc(C)cc2)cc1S(=O)(=O)N1CCCC1 | 0.996% (inactive)
28 | CCOc1ccc(CNC(=O)C2CC(=O)N(C3CCCC3)C2)cc1OC (stereo unspecified) | 8.98% (inactive)
29 | O=C(NCc1cccnc1)c1nc(-c2cccs2)no1 | 7.29% (inactive)
30 | O=C(CC(O)(C(F)(F)F)C(F)(F)F)Nc1ccc(Cl)c(Cl)c1 | 50.1% (active)
31 | O=C(c1ccc(=O)oc1)N1CCC(C(O)(c2ccccc2)c2ccccc2)CC1 | 22.9% (inactive)
32 | N#CC1(Nc2ccc3c4c(cccc24)CC3)CCCCC1 | 8.67% (inactive)
33 | CCc1ccc2c(c1)C1(NN=C(c3ccccc3)S1)C(=O)N2 (stereo unspecified) | 4.61% (inactive)
34 | CCCCN1C(=S)NC[C@@H]1C(C)CC (stereo partly specified) | -0.152% (inactive)
35 | COCCNc1nc(N)c([N+](=O)[O-])c(N2CCCCCC2)n1 | 23.7% (inactive)
36 | FC(F)(F)c1ccc2nnc(-c3c(Cl)cccc3Cl)n2c1 | 13.4% (inactive)
37 | O=S(=O)(Cc1cc(Cl)nc(-c2cccnc2)n1)c1ccccc1 | -15.6% (inactive)
38 | COc1ccc(C(=O)NC(C)Cn2nc(C)cc2C)cc1OC1CCN(C(C)=O)CC1 (stereo unspecified) | 8.35% (inactive)
39 | Oc1ccc(N=Nc2nccs2)c(O)c1 | 40.3% (active)
40 | Cc1c(C(=O)NCCN2CCOCC2)sc2nc(-c3ccc(F)cc3)cn12 | 5.89% (inactive)
41 | O=C(OCC(=O)N1CCOCC1)c1ccc2ccccc2c1 | -11.5% (inactive)
42 | CCN(CC)c1ccc2oc(=O)c(C)nc2c1 | 40.8% (active)
43 | O=C(NC1CCCC1)c1cc(-c2ccccc2)on1 | 37.3% (active)
44 | c1ccc2c(c1)OCCOCCOCCO2 | 2.75% (inactive)
45 | Cc1ccc(NC(=O)Cc2nc(COC(=O)C(C)NS(=O)(=O)c3ccc(C)cc3)cs2)cc1 (stereo unspecified) | -10% (inactive)
46 | O=C(Nc1ccc(Cl)cn1)c1ccccc1-c1ccccc1 | 19.1% (inactive)
47 | CC(C)Sc1nc(N)nc2c1ncn2C1OC(CO)C(O)C1O (stereo unspecified) | 8.48% (inactive)
48 | O=C(/C=C/c1ccco1)NC(=S)N1CCCCC1 | 11.9% (inactive)

Row | Structure (SMILES) | inhibition
49 | C=CCNC(=S)N1CCN(CCN=Cc2c(C)[nH]n(-c3ccc([N+](=O)[O-])cc3)c2=O)CC1 | -5.99% (inactive)
50 | Cc1cccc(-c2nc3c(c(SCC(=O)N4CCOCC4)n2)CCCC3)c1 | 37.9% (active)
51 | CCOc1cc(CO)ccc1OCC(=O)N1CCCCC1 | 7.04% (inactive)
52 | CCOC(=O)C1=NNC2(c3ccc(Cl)cc3)C(=O)N(c3cc(C)cc(C)c3)C(=O)C12 (stereo unspecified) | 14.5% (inactive)
53 | Cc1cccc(N2CCN(c3ccc(C(N)=O)cc3[N+](=O)[O-])CC2)c1C | 6.19% (inactive)
54 | Cn1nnc2cc(C(=O)NCCC3=CCCCC3)ccc21 | 35.4% (active)
55 | CCCCSc1nnc(-c2ccc(C)cc2)o1 | 1.11% (inactive)
56 | Cc1cc(C(C)(C)C)oc1C(=O)N(CC(=O)NC1CCCC1)Cc1ccc(Cl)cc1 | 6.57% (inactive)
57 | COc1ccc(-n2nc(C(=O)Nc3cc(OC)c(OC)c(OC)c3)c3ccccc3c2=O)c(OC)c1 | 6.93% (inactive)
58 | CN1CCN(C(=O)c2ccc(NC(=O)c3ccc(Br)o3)cc2)CC1 | -9.6% (inactive)
59 | Cc1nc2nc(CSc3nc4ccccc4s3)cc(=O)n2[nH]1 | 31.9% (active)
60 | O=C(NCCc1cccc(F)c1)C1CCCN(c2nc3ccccc3s2)C1 (stereo unspecified) | 10.3% (inactive)
61 | Cc1cc(NC(=O)CCN2CCN(Cc3ccccc3)CC2)ccc1Br | 1.51% (inactive)
62 | CCN(CC)S(=O)(=O)c1ccc(N(C)CCc2ccc(OC)c(OC)c2)nc1 | 43% (active)
63 | COc1ccc(-c2cc(C(=O)n3cnc4ccccc43)c3ccccc3n2)cc1 | 38.1% (active)
64 | Cn1nc(C(C)(C)C)c([N+](=O)[O-])c1C(N)=O | 11.7% (inactive)
65 | C=CCNc1nc(Nc2ccc(Cl)cc2)nc(OC)n1 | 13.7% (inactive)
66 | Cc1cc2c(=O)n(CC(=O)NCC(=O)Nc3ccc(C(C)C)cc3)cnc2s1 | -0.0427% (inactive)
67 | Fc1ccc(-c2ccc(CNCc3ccccn3)o2)cc1Cl | -1.67% (inactive)
68 | Cc1nc2cc(NC(=O)CSc3nc4c(C)cccc4cc3C#N)ccc2s1 | -3.68% (inactive)
69 | CCCCn1ccnc1C(=O)c1cccc(S(=O)(=O)N2c3ccccc3CC2C)c1 (stereo unspecified) | 41.7% (active)
70 | CC1Cc2ccccc2N1S(=O)(=O)c1cccc(C(=O)OCC(=O)N2CCOCC2)c1 (stereo unspecified) | 17.4% (inactive)
71 | CCC(C(=O)NCc1ccccc1)n1c(Cc2cc(F)cc(F)c2)nc2ccccc21 (stereo unspecified) | -5.9% (inactive)
72 | CC(=O)N1CCN(C(=O)C2(NC(=O)Nc3ccc(C)cc3)CCCCC2)CC1 | -13.7% (inactive)

Row | Structure (SMILES) | inhibition
73 | O=C(CCCNS(=O)(=O)c1cccc2nsnc12)NCCN1CCN(c2ccccc2F)CC1 | -3.19% (inactive)
74 | O=C(C1CCN(S(=O)(=O)c2cnc[nH]2)CC1)N1CCN(Cc2ccc3c(c2)OCO3)CC1 | 17.4% (inactive)
75 | CCCCS(=O)c1snnc1C (stereo unspecified) | 0.19% (inactive)
76 | Oc1ccc(-c2nncn2-c2ccccc2)cc1 | 3.4% (inactive)
77 | CC(C)Nc1ccc(-n2nc3ccccc3[n+]2[O-])cc1 | 8.98% (inactive)
78 | COc1ccc(CC(NC(C)=O)C(=O)NC2CCN(C(=O)C3CC3)CC2)cc1OC (stereo unspecified) | 7.48% (inactive)
79 | O=C(O)CCCN1C(=O)C2C3c4ccccc4C(c4ccccc43)[C@@H]2C1=O (stereo partly specified) | -5.65% (inactive)
80 | COc1ccc(S(=O)(=O)NCc2cccnc2)cc1NC(=O)c1ccc(C)cc1 | 22.1% (inactive)
81 | COc1cccc(NC(=O)CC(c2ccc(OC(C)C)cc2)c2ccccc2OC)c1 (stereo unspecified) | -0.0853% (inactive)
82 | COc1ccc2nc(-c3ccccn3)ccc2c1 | 18.4% (inactive)
83 | CCOc1ccc(C(CC(=O)O)NC(=O)COc2ccccc2)cc1 (stereo unspecified) | 0.0857% (inactive)
84 | OCc1nc(CO)n(Cc2ccccc2)n1 | -5.44% (inactive)
85 | COCCn1cnc2c1c(=O)n(CC(=O)NN)c(=O)n2Cc1ccccc1 | 5.34% (inactive)
86 | NC(=O)C1CCN(C(=O)c2ccc(C(F)(F)F)cc2)CC1 | 1.88% (inactive)
87 | COCCn1cnc2c1c(=O)n(Cc1ccc(Br)cc1)c(=O)n2Cc1ccccc1 | 21.1% (inactive)
88 | CCN1C(=O)[C@@H]2[C@@H]3CN(S(=O)(=O)c4ccccc4C)[C@@H](c4ccc(Cl)cc4)[C@@H]3C(=O)C[C@@H]2C1=O | 2.39% (inactive)
89 | CCOC(=O)c1ccc(NC(=O)c2nc[nH]c2C(=O)N[C@@H](CCCCNC(=O)OC(C)(C)C)C(=O)OC(C)(C)C)cc1 | -1.6% (inactive)
90 | C=CCSc1nnc2c(n1)-c1cccc3cccc-2c13 | 53.1% (active)
91 | CC(C)(C)C(=O)CSc1nc2ccccc2o1 | -6.68% (inactive)
92 | COc1ccc2nc(N3CCN(C(=O)c4ccc([N+](=O)[O-])o4)CC3)sc2c1 | 2.32% (inactive)
93 | OC(c1ccc(Cl)c(F)c1)c1ncc(-c2ccccc2Cl)[nH]1 (stereo unspecified) | 20.6% (inactive)
94 | CC(C)(CNCC(O)c1ccccc1)N1CCOCC1 (stereo unspecified) | -7.82% (inactive)
95 | Cc1cc(NC(=O)CSc2ncc(C(F)(F)F)cc2Cl)no1 | -6.53% (inactive)
96 | CN1CCN(S(=O)(=O)c2ccc(NC(=O)c3ccco3)cc2)CC1 | 13.7% (inactive)

Reference: PubChem BioAssay AID624304 (Sanford-Burnham Center for Chemical Genomics, 2012)
